Among all 5,500 compounds or so, about 2,000 (36%) were called active. Roughly 18% stayed inconclusive and do not appear here. Cut-off read from the data, not from the text of the source: active = normalized growth mostly below about 0.91 (no sharp cut-off); inconclusive = no clear call, values can overlap the other calls; inactive = mostly above about 0.92. The list shows a part of the results.
Assay: chemical genetic growth profiling, strain panel (AID 1159580);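 note: tested at 20 µM; growth read once vehicle control cultures reached saturation at 30 °C; 1 = growth at the plate median or of vehicle wells; lower values mean less growth of the strain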
Conditions: growth OD

Measured: normalized growth

NC(=O)NO
inactive: S. cerevisiae deletion strains, locus YJR066W, strain TOR1, stronger effect = lower value 0.931 | S. cerevisiae deletion strains, locus YKL009W, strain mrt4, stronger effect = lower value 0.998 | S. cerevisiae deletion strains, locus YKL068W, stronger effect = lower value 0.997 | S. cerevisiae deletion strains, locus YKL085W, strain MDH1 (second series), stronger effect = lower value 0.989 | S. cerevisiae deletion strains, locus YKL085W, strain MDH1, stronger effect = lower value 0.989 | S. cerevisiae deletion strains, locus YKL160W, strain elf1, stronger effect = lower value 1.03 | S. cerevisiae deletion strains, locus YKL190W, strain CNB1, stronger effect = lower value 1.01 | S. cerevisiae deletion strains, locus YKR001C, strain vps1, stronger effect = lower value 0.992 | S. cerevisiae deletion strains, locus YKR026C, strain gcn3, stronger effect = lower value 1.02 | S. cerevisiae deletion strains, locus YKR091W, strain srl3, stronger effect = lower value 1.01 | S. cerevisiae deletion strains, locus YLL001W, strain dnm1, stronger effect = lower value 1.01 | S. cerevisiae deletion strains, locus YLL026W, stronger effect = lower value 1.02 | S. cerevisiae deletion strains, locus YLL041C, strain sdh2, stronger effect = lower value 1.02 | S. cerevisiae deletion strains, locus YLR027C, strain aat2, stronger effect = lower value 1.03 | S. cerevisiae deletion strains, locus YLR039C, strain RIC1, stronger effect = lower value 1 | S. cerevisiae deletion strains, locus YLR058C, strain SHM2, stronger effect = lower value 1.01 | S. cerevisiae deletion strains, locus YLR102C, strain apc9, stronger effect = lower value 1 | S. cerevisiae deletion strains, locus YLR113W, strain HOG1, stronger effect = lower value 0.951 | S. cerevisiae deletion strains, locus YLR221C, strain rsa3, stronger effect = lower value 1.01 | S. cerevisiae deletion strains, locus YLR258W, strain gsy2, stronger effect = lower value 1.02 | S. cerevisiae deletion strains, locus YLR262C, strain YPT6 (second series), stronger effect = lower value 1 | S. cerevisiae deletion strains, locus YLR262C, strain YPT6, stronger effect = lower value 0.993 | S. cerevisiae deletion strains, locus YLR268W, strain sec22, stronger effect = lower value 0.998 | S. cerevisiae deletion strains, locus YLR320W, strain mms22, stronger effect = lower value 1.02 | S. cerevisiae deletion strains, locus YLR330W, strain CHS5, stronger effect = lower value 1.01 | S. cerevisiae deletion strains, locus YLR342W, strain FKS1 (second series), stronger effect = lower value 1 | S. cerevisiae deletion strains, locus YLR342W, strain FKS1, stronger effect = lower value 1.02 | S. cerevisiae deletion strains, locus YLR357W, strain rsc2, stronger effect = lower value 0.994 | S. cerevisiae deletion strains, locus YLR370C, strain arc18, stronger effect = lower value 1.03 | S. cerevisiae deletion strains, locus YLR371W, strain rom2, stronger effect = lower value 0.997 | S. cerevisiae deletion strains, locus YLR384C, strain iki3, stronger effect = lower value 1.02 | S. cerevisiae deletion strains, locus YLR418C, strain cdc73, stronger effect = lower value 0.97 | S. cerevisiae deletion strains, locus YML016C, strain PPZ1, stronger effect = lower value 1 | S. cerevisiae deletion strains, locus YML032C, strain rad52, stronger effect = lower value 0.984 | S. cerevisiae deletion strains, locus YML120C, strain ndi1, stronger effect = lower value 0.997 | S. cerevisiae deletion strains, locus YML124C, strain tub3, stronger effect = lower value 0.993 | S. cerevisiae deletion strains, locus YMR058W, strain fet3, stronger effect = lower value 1.06 | S. cerevisiae deletion strains, locus YMR078C, strain ctf18, stronger effect = lower value 0.999 | S. cerevisiae deletion strains, locus YMR125W, strain sto1, stronger effect = lower value 1.02 | S. cerevisiae deletion strains, locus YMR129W, stronger effect = lower value 1.02 | S. cerevisiae deletion strains, locus YMR205C, strain PFK2, stronger effect = lower value 1.03 | S. cerevisiae deletion strains, locus YMR223W, strain ubp8, stronger effect = lower value 0.994 | S. cerevisiae deletion strains, locus YMR231W, strain pep5, stronger effect = lower value 1.03 | S. cerevisiae deletion strains, locus YMR263W, strain SAP30, stronger effect = lower value 1.01 | S. cerevisiae deletion strains, locus YMR307W, strain GAS1, stronger effect = lower value 1.03 | S. cerevisiae deletion strains, locus YNL067W, strain RPL9B, stronger effect = lower value 1 | S. cerevisiae deletion strains, locus YNL071W, strain lat1, stronger effect = lower value 1.02 | S. cerevisiae deletion strains, locus YNL128W, strain TEP1, stronger effect = lower value 1.02 | S. cerevisiae deletion strains, locus YNL153C, strain GIM3, stronger effect = lower value 0.994 | S. cerevisiae deletion strains, locus YNL183C, strain NPR1, stronger effect = lower value 0.945 | S. cerevisiae deletion strains, locus YNL209W, strain ssb2, stronger effect = lower value 1.02 | S. cerevisiae deletion strains, locus YNL224C, strain SQS1, stronger effect = lower value 0.99 | S. cerevisiae deletion strains, locus YNL233W, strain BNI4, stronger effect = lower value 1.01 | S. cerevisiae deletion strains, locus YNL248C, strain rpa49, stronger effect = lower value 1.03 | S. cerevisiae deletion strains, locus YNL250W, strain rad50, stronger effect = lower value 0.996 | S. cerevisiae deletion strains, locus YNL271C, strain bni1, stronger effect = lower value 0.999 | S. cerevisiae deletion strains, locus YNL298W, strain CLA4, stronger effect = lower value 0.997 | S. cerevisiae deletion strains, locus YNL307C, strain MCK1, stronger effect = lower value 1 | S. cerevisiae deletion strains, locus YNL322C, strain KRE1 (second series), stronger effect = lower value 1.03 | S. cerevisiae deletion strains, locus YNR049C, strain mso1, stronger effect = lower value 1.01 | S. cerevisiae deletion strains, locus YNR052C, strain pop2, stronger effect = lower value 1.01 | S. cerevisiae deletion strains, locus YOL006C, strain TOP1, stronger effect = lower value 0.967 | S. cerevisiae deletion strains, locus YOL012C, strain htz1 0.591 | S. cerevisiae deletion strains, locus YOL147C, strain pex11, stronger effect = lower value 1 | S. cerevisiae deletion strains, locus YOR001W, strain rrp6, stronger effect = lower value 1.01 | S. cerevisiae deletion strains, locus YOR061W, strain CKA2, stronger effect = lower value 1.01 | S. cerevisiae deletion strains, locus YOR069W, strain VPS5, stronger effect = lower value 1.01 | S. cerevisiae deletion strains, locus YOR070C, strain gyp1, stronger effect = lower value 1.02 | S. cerevisiae deletion strains, locus YOR080W, strain dia2, stronger effect = lower value 1.03 | S. cerevisiae deletion strains, locus YOR083W, strain WHI5 (second series), stronger effect = lower value 0.997 | S. cerevisiae deletion strains, locus YOR083W, strain WHI5, stronger effect = lower value 0.993 | S. cerevisiae deletion strains, locus YOR106W, strain vam3, stronger effect = lower value 1.02 | S. cerevisiae deletion strains, locus YOR136W, strain idh2, stronger effect = lower value 0.991 | S. cerevisiae deletion strains, locus YOR144C, strain elg1, stronger effect = lower value 0.998 | S. cerevisiae deletion strains, locus YOR184W, strain ser1, stronger effect = lower value 0.993 | S. cerevisiae deletion strains, locus YOR231W, strain MKK1, stronger effect = lower value 0.967 | S. cerevisiae deletion strains, locus YOR265W, strain rbl2, stronger effect = lower value 1.02 | S. cerevisiae deletion strains, locus YOR270C, strain vph1, stronger effect = lower value 1.05 | S. cerevisiae deletion strains, locus YOR290C, strain snf2, stronger effect = lower value 1.02 | S. cerevisiae deletion strains, locus YOR316C, strain cot1, stronger effect = lower value 1.01 | S. cerevisiae deletion strains, locus YPL051W, strain arl3, stronger effect = lower value 1.03 | S. cerevisiae deletion strains, locus YPL078C, strain atp4, stronger effect = lower value 1.03 | S. cerevisiae deletion strains, locus YPL106C, strain sse1, stronger effect = lower value 0.984 | S. cerevisiae deletion strains, locus YPL240C, strain hsp82, stronger effect = lower value 1.01 | S. cerevisiae deletion strains, locus YPL241C, strain CIN2, stronger effect = lower value 1.01 | S. cerevisiae deletion strains, locus YPL256C, strain CLN2, stronger effect = lower value 0.954 | S. cerevisiae deletion strains, locus YPR119W, strain clb2, stronger effect = lower value 0.993 | S. cerevisiae deletion strains, locus YPR141C, strain kar3, stronger effect = lower value 0.99 | S. cerevisiae deletion strains, locus YPR163C, strain tif3, stronger effect = lower value 1 | S. cerevisiae deletion strains, locus YPR167C, strain met16, stronger effect = lower value 0.996 | S. cerevisiae deletion strains, strain wtn01, stronger effect = lower value 0.995 | S. cerevisiae strains, strain wild type, stronger effect = lower value 1

— PubChem BioAssay AID1159580 (chemical genetic matrix, 2015)
